Results on 20 molecules are retold here after PubChem BioAssay.

The list shows a part of the results. Unmarked numbers belong to inactive results. Calls of active or inactive are those of the source.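 Rule for the calls, unless noted: active = activation above the mean of solvent-only control wells plus 3 SD, set per campaign (cut at about 130% in these data); inactive = the rest.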

Experiment [1] can be described thus: STAT1 signaling activators, confirmation, cell-based, HTS, luciferase reporter (AID 1262;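 active = activation above a set limit carried over from the earlier primary STAT1 screen, cut at about 140% in these data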;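 note: simple ratio to median IFN-gamma plus DMSO wells so 0% means no light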). The note with it: NIH 3T3 STAT1-luciferase reporter, IFN-gamma potentiation, luminescence; at 5.7 µM; active compounds read high; 100% = IFN-gamma EC80 alone, no compound.
Experiment [2] can be described thus: NF-kB reporter activators, TNF-alpha stimulated, counter-screen for STAT1 activator project, cell-based, HEK293T, luciferase luminescence (AID 1306).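 Note: TNF-alpha given at a submaximal dose yielding about 80% of full reporter signal; values are well signal over median control so 100% means no change and 0% no light.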 The following applies: at 5.7 µM, active compounds read high, 100% = TNF-alpha with vehicle only. A general note: Counterscreens check selectivity or assay interference.
In experiment [3] the target is Signal transducer and activator of transcription 3 (Homo sapiens) (UniProt P40763). Put plainly: STAT3 reporter activation by STAT1 hits, confirmation, counter-screen for STAT1 activator project, U3A cells, luciferase, luminescence (AID 1316;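 active = activation above the solvent-only control well mean plus 3 SD, set per plate batch, cut at about 110% in these data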;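 note: 0% = no luminescence and 100% = median IL-6 plus DMSO wells; higher means more STAT3 reporter activation so hits are non-selective activators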). The following applies: IL-6, luminescence, at 5.7 µM, active compounds read high, 100 = IL-6 alone, no compound effect, cells lack STAT1.

Experiment [4] addresses Oxysterols receptor LXR-beta (Homo sapiens) (UniProt P55055). Put plainly: LXR agonists, Gal4 luciferase reporter, confirmation, counter-screen for hcDAF-12 agonist project, cell-based, luminescence, HEK293, H. contortus campaign (AID 743027;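 active = mean percent activation of the reporter above a cutoff set as the average over tested compounds plus their standard deviation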). The following applies: HEK293 Gal4-LXR tk-luc reporter, 24 h, at 6.8 µM, active compounds read high, normalized: DMSO 0%, positive control 100%. In general terms: Reporter assays use an easily measured gene product as a stand-in for the process of interest.

Experiment [5] relates to Nuclear hormone receptor DAF-12 (Haemonchus contortus). Nature of the experiment: H. contortus DAF-12 receptor agonists, confirmation, cell-based, luminescence, HEK293, lit1-tk-luc, triplicate (AID 743032;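 active = mean activation across triplicate tests above the threshold derived from the earlier primary screen, cut at about 5.5% in these data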;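 note: 0% = DMSO only wells and 100% = 3 µM Δ7-dafachronic acid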). The note with it: HEK293 hcDAF-12 lit1-tk-luc reporter, at 6.8 µM, active compounds read high, % of Δ7-dafachronic acid response.
The subject of experiment [6] is DAF-12 nuclear receptor (Heterodera glycines), GAL4-LBD fusion. Put plainly: H. glycines DAF-12 receptor agonists, confirmation, cell-based, luminescence, HEK293, GAL4-LBD fusion (AID 743050;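 active = mean activation over triplicate wells above the hit cutoff derived from the earlier primary screen, cut at about 11% in these data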;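 note: 0% = DMSO low control and 100% = 2 mM sodium butyrate high control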). The following applies: HEK293 GAL4-hgDAF12 luciferase reporter, agonist mode; at 6.8 µM; active compounds read high; percent of butyrate response.
Experiment [7] has as its target Oxysterols receptor LXR-beta (Homo sapiens) (UniProt P55055). Put plainly: LXR agonists, Gal4 luciferase reporter, confirmation, counter-screen for hgDAF-12 agonist project, cell-based, luminescence, HEK293, H. glycines campaign (AID 743051;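 active = mean activation of the triplicate above a set limit carried over from the primary screen, none filed active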). The note with it: 24 h, at 6.8 µM, active compounds read high.
A short description of experiment [8]: KLF5 expression inhibitors, confirmation, DLD-1 cells, luminescence (AID 1834;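 active = inhibition above a set limit taken from the earlier primary screen, cut at about 63% in these data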;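 note: 0% = DMSO wells and 100% = LY294002 at 200 µM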). The note with it: DLD-1 KLF5 promoter firefly luciferase reporter, at 4 µM, active compounds read high.
Experiment [9] is described as follows: cytotoxicity in rat IEC-6 cells, cytotoxicity control for KLF5 inhibitor project, cell-based, luminescence, triplicate (AID 1905; in the data active = inhibition above about 23%;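 note: cells exposed to compounds for 48 hours before viability read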). The following applies: IEC-6 rat intestinal cells, viability luminescence; at 4 µM; active compounds read high.
The target of experiment [10] is Insulin-degrading enzyme (Homo sapiens) (UniProt P14735). Nature of the experiment: human IDE inhibitors in live cells, confirmation, fluorescence polarization, HEK cells, FAbetaB substrate (AID 435028;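 active = mean inhibition across triplicate wells above the cutoff set by the earlier primary insulin-degrading enzyme screen, cut at about 16% in these data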;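 note: 0% = DMSO wells and 100% = 60 µM reference IDE inhibitor Ii1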). The following applies: FAbetaB cleavage, at 5.59 µM, active compounds read high.
Sequence of Insulin-degrading enzyme (Homo sapiens) (P14735 whole entry, looked up): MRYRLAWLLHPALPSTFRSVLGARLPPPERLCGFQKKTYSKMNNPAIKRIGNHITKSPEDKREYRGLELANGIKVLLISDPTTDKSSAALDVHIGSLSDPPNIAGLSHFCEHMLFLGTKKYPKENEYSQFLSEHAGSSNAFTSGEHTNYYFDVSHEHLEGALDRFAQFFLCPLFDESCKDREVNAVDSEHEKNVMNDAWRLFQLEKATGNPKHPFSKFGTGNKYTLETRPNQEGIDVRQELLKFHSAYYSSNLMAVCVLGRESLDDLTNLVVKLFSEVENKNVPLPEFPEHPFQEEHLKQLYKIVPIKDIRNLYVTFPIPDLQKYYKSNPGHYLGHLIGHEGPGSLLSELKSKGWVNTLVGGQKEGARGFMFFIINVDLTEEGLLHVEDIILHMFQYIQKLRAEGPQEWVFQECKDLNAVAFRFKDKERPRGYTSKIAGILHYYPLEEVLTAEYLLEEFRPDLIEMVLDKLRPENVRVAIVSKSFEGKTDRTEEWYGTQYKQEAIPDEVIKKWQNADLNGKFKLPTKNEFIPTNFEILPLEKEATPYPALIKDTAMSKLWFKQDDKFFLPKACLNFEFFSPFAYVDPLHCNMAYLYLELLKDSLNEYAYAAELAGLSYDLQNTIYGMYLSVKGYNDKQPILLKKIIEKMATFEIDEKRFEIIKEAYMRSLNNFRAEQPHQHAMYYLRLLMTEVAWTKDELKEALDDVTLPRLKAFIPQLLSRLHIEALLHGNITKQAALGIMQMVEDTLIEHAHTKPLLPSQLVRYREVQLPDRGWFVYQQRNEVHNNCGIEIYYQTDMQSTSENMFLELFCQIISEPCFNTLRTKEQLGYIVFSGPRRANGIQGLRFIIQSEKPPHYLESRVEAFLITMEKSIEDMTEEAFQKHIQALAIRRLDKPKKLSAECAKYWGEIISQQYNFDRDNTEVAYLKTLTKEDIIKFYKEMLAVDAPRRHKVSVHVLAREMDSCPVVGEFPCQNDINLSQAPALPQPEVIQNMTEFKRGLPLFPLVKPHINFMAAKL
A short description of experiment [11]: cytotoxicity in HEK cells, cytotoxicity control for IDE inhibitor project, cell-based, luminescence (AID 449730; in the data active = inhibition above about 22%;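 note: 0% = vehicle wells and 100% = reference cytotoxic drug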). The following applies: HEK293 cytotoxicity, ATP luminescence; at 5.59 µM; active compounds read high.
Experiment [12] can be described thus: growth loss of phage-infected E. coli expressing H. pylori AddAB, confirmation, AddAB inhibitor project, absorbance, E. coli V3065, T4 phage, triplicate (AID 488942;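 active = mean inhibition above a set limit taken from the earlier primary screen, cut at about 13% in these data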;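 note: higher means less bacterial growth since AddAB block lets phage replicate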). The note with it: OD, at 11.9 µM, active compounds read high, T4 phage with gene 2 nonsense mutations.
Experiment [13] in a line: growth loss of RecBCD+ E. coli with mutant T4 phage, counter-screen for AddAB inhibitor project, absorbance, V66 E. coli (AID 488955;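 active = mean inhibition above the mean of solvent-only control wells plus 3 SD, cut at about 4% in these data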;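 note: optical density read after an 18 h incubation at 37 °C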). The following applies: OD growth, at 11.9 µM, active compounds read high.
Experiment [14] in a line: bacterial viability inhibition counter-screen, confirmation, counter-screen for AddAB inhibitor project, absorbance (AID 488956; in the data active = inhibition above about 25%). The note with it: absorbance (AddAB counterscreen), at 11.9 µM, active compounds read high.

Sequence of Oxysterols receptor LXR-beta (Homo sapiens) (P55055 whole entry, looked up, the tested form may be a part): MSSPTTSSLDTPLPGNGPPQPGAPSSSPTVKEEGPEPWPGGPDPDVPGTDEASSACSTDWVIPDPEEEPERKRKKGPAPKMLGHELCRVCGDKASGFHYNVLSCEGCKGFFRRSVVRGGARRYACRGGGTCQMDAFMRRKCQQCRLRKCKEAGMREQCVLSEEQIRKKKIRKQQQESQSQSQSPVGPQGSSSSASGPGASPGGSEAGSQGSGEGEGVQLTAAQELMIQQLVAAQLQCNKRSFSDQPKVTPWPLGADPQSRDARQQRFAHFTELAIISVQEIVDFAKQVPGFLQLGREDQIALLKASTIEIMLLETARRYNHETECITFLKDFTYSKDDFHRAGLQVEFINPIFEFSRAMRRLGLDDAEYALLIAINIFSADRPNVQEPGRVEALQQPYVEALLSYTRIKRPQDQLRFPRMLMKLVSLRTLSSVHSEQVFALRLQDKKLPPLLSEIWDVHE

As for `CCOc1ccc2nc(C(=O)N3CCCC(C)C3)sc2c1` (stereo not drawn), the activation (% of control) was 217% (active) in experiment [1], 133% in experiment [2] and 97.8% in [3]. Also, the activation in [4] was 1.14%; in experiment [5], 4.22%.

Consider `Cc1cccc(-c2noc(-c3ccc(F)cc3)n2)c1`, for which the activation (% of control) in experiment [1] is 222% (active); in experiment [2], 133%; in [3], 119% (active).

As for `COc1ccc(-c2csc(Cc3nc(O)cs3)n2)cc1`, the activation (% of control) is 265% (active) in experiment [1], 150% (active) in [2] and 124% (active) in experiment [3]. The activation in experiment [4] was 1.22%; in experiment [5] it was 7.02% (active).

As to `Cc1cccc(NC(=O)Nc2ccc3c(c2)OCO3)n1`, the activation (% of control) is 192% (active) in experiment [1], 133% (active) in experiment [2] and 121% (active) in experiment [3]. The activation in experiment [4] is 0.92%; in experiment [5], 4.11%; in [6], 18.4% (active); in [7], 0.79%.

With `Cc1noc(C)c1/C=N/Nc1ccc2ccccc2n1`, the activation (% of control) in [1] is 235% (active); in experiment [2], 141% (active); in [3], 149% (active). The activation in [4] was 1.54%; in [5] it was 15.2% (active).

Take `O=C(c1cc(-c2cccs2)on1)N1CCCCC1`: the figures for the activation (% of control) in experiment [1], in experiment [2] and in experiment [3] were 184% (active), 125% and 105%, respectively.

As for `COc1ccc(C2Nc3ccccc3C(=O)N2c2ccc(Cl)cc2)cc1Cn1cc([N+](=O)[O-])cn1` (stereo not drawn), the activation (% of control) in [1] is 151% (active); in experiment [2] it was 112%; in experiment [3], 120% (active). In addition, the activation in experiment [6] is 10.6% (active); in experiment [7], 0.5%.

`Cc1cc(C)c2nc(NC(=O)C3CCCO3)sc2c1` (stereo not drawn): the activation (% of control) in experiment [1] is 209% (active); in experiment [2] it was 138% (active); in experiment [3], 195% (active). Also, the activation is 1.55% in [4] and 6.1% (active) in experiment [5].

`Cc1ccccc1Nc1nc(N)nc(CSc2ccccc2)n1`: the activation (% of control) is 220% (active) in experiment [1], 126% in experiment [2] and 127% (active) in experiment [3]. Further, the activation in experiment [4] is 1.61%; in [5], 8.23% (active); in experiment [6], 17.7% (active); in experiment [7], 0.84%.

As for `O=C(Nc1ccc2oc(-c3ccccc3F)nc2c1)c1ccco1`, the values for the activation (% of control) in [1], in [2] and in [3] were 204% (active), 137% (active) and 104%, respectively. In addition, the values for the activation in [6] and in [7] were 11.9% (active) and 0.57%, respectively.

With `CCc1ccc(NC2Nc3cc(C)nn3S2)cc1` (stereo not drawn), the figures for the activation (% of control) in experiment [1], in experiment [2] and in experiment [3] were 206% (active), 141% (active) and 126% (active), respectively. Further, the activation in experiment [6] was 18.8% (active); in [7], 0.76%.

With `CN(c1ccc(C(=O)NCCC2=CCCCC2)cc1)S(C)(=O)=O`, the activation (% of control) in experiment [1] was 177% (active); in experiment [2], 124%; in experiment [3], 121% (active).

With `CCNc1nc(-c2cc3ccccc3o2)cs1`, the activation (% of control) was 131% (active) in experiment [1], 121% in experiment [2] and 103% in experiment [3]. Further, the activation in experiment [4] is 2.08%; in experiment [5], 8.18% (active).

Take `CC(=O)c1sc(NC(=O)c2ccc(C)cc2)nc1C`: the activation (% of control) in [1] was 185% (active); in experiment [2], 123%; in [3], 94.7%.

The inhibition is the percentage by which the read-out fell short of the control. Regarding `COc1ccc(CS(=O)/C(Cl)=C(/Cl)C(=O)Nc2ccc(OC)nc2)cc1` (stereo not drawn), the activation (% of control) in experiment [1] was 335% (active); in [2], 67.4%; in experiment [3], 105%. The results for the inhibition in [8] and in experiment [9] were 97% (active) and 63.7% (active), respectively.

For the molecule `CN1C(=O)/C(=C/C=C2\SCCN2C)OC1=S`, the values for the activation (% of control) in [1], in experiment [2] and in experiment [3] were 175% (active), 132% and 118% (active), respectively. The inhibition was 86.5% (active) in [10] and 9.01% in experiment [11].

In the case of `CCOC(=O)/C(C#N)=C/c1ccc(N2CCCCC2)cc1`, the activation (% of control) in experiment [1] was 155% (active); in experiment [2], 140% (active); in experiment [3], 108%.

As to `CCn1c(/C=C/c2ccc([N+](=O)[O-])o2)nc2ccccc2c1=O`, the figures for the activation (% of control) in experiment [1], in experiment [2] and in [3] were 125%, 156% (active) and 102%, respectively. In addition, the inhibition was 92.8% (active) in experiment [12], 12.8% (active) in [13] and 42.1% (active) in [14].

As to `COc1ccc(/C=N/Nc2nc3ccccc3o2)cc1OC`, the activation (% of control) in experiment [1] was 208% (active); in experiment [2], 133%; in experiment [3] it was 108%.

For `CN(C)c1ccnc2sc(C(=O)c3ccccc3)c(N)c12`, the activation (% of control) in experiment [1] is 188% (active); in experiment [2], 126%; in experiment [3] it was 109%. In addition, the activation in [6] is 14.2% (active); in experiment [7], 0.47%.
